Experimental data: ChEMBL document CHEMBL1961873, “Compounds: GSK PKIS; Assays: Nanosyn kinase panel” (2012)

Key:
[1] = molecular target: MAP/microtubule affinity-regulating kinase 3 (Homo sapiens) (UniProt P27448); details: at 1 µM;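 note: reported values are averaged percent inhibition of MARK3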
[2] = molecular target: T1, MAP/microtubule affinity-regulating kinase 4 (Homo sapiens) (UniProt Q96L34); details: at 0.1 µM
T1 sequence (whole entry): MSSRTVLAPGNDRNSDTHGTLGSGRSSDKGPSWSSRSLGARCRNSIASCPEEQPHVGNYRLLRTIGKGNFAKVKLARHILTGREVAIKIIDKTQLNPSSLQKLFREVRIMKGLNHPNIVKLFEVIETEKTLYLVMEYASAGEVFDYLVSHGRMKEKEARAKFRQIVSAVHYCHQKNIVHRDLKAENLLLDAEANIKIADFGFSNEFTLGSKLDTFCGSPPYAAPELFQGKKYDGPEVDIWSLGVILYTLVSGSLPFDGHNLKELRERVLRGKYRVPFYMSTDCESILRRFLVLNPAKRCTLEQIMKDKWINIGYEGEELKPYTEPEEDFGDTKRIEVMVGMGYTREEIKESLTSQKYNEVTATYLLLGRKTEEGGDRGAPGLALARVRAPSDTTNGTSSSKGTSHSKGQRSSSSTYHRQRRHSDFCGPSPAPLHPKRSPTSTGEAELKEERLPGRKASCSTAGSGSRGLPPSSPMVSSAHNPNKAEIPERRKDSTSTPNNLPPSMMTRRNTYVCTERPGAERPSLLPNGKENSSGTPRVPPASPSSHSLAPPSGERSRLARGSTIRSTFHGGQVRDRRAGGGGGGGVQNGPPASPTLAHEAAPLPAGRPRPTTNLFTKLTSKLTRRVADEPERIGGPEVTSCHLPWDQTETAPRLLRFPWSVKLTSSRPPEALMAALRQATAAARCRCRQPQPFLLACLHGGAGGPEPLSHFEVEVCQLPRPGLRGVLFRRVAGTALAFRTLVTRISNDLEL

[3] = molecular target: T1, MAP/microtubule affinity-regulating kinase 4 (Homo sapiens); details: at 1 µM
[4] = molecular target: Maternal embryonic leucine zipper kinase (Homo sapiens) (UniProt Q14680); details: at 0.1 µM
[5] = molecular target: Maternal embryonic leucine zipper kinase (Homo sapiens) (UniProt Q14680); details: at 1 µM
[6] = molecular target: MAP kinase-interacting serine/threonine-protein kinase 1 (Homo sapiens) (UniProt Q9BUB5); details: at 0.1 µM
[7] = molecular target: MAP kinase-interacting serine/threonine-protein kinase 1 (Homo sapiens) (UniProt Q9BUB5); details: at 1 µM
[8] = molecular target: MAP kinase-interacting serine/threonine-protein kinase 2 (Homo sapiens) (UniProt Q9HBH9); details: at 0.1 µM
[9] = molecular target: MAP kinase-interacting serine/threonine-protein kinase 2 (Homo sapiens) (UniProt Q9HBH9); details: at 1 µM
[10] = molecular target: Serine/threonine-protein kinase MARK2 (Homo sapiens) (UniProt Q7KZI7); details: at 0.1 µM
[11] = molecular target: Serine/threonine-protein kinase MARK2 (Homo sapiens) (UniProt Q7KZI7); details: at 1 µM
[12] = molecular target: PAS domain-containing serine/threonine-protein kinase (Homo sapiens) (UniProt Q96RG2); details: at 0.1 µM
[13] = molecular target: PAS domain-containing serine/threonine-protein kinase (Homo sapiens) (UniProt Q96RG2); details: at 1 µM
[14] = molecular target: Phosphorylase b kinase gamma catalytic chain, skeletal muscle/heart isoform (Homo sapiens) (UniProt Q16816); details: at 0.1 µM
[15] = molecular target: Phosphorylase b kinase gamma catalytic chain, skeletal muscle/heart isoform (Homo sapiens) (UniProt Q16816); details: at 1 µM
[16] = molecular target: T2, Phosphorylase b kinase gamma catalytic chain, liver/testis isoform (Homo sapiens) (UniProt P15735); details: at 0.1 µM
T2 sequence (whole entry): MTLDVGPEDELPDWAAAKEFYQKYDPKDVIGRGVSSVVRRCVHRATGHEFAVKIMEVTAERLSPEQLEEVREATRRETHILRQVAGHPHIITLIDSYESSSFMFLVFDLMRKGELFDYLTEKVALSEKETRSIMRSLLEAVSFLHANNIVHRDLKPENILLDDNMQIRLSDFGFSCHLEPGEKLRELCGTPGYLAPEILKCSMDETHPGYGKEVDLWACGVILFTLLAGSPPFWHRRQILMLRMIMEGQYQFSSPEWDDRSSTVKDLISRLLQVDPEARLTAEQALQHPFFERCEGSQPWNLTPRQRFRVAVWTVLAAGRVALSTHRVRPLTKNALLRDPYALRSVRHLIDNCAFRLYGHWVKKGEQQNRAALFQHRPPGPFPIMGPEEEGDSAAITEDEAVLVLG

[17] = molecular target: T2, Phosphorylase b kinase gamma catalytic chain, liver/testis isoform (Homo sapiens); details: at 1 µM
[18] = molecular target: Serine/threonine-protein kinase pim-1 (Homo sapiens) (UniProt P11309); details: at 0.1 µM
[19] = molecular target: Serine/threonine-protein kinase pim-1 (Homo sapiens) (UniProt P11309); details: at 1 µM
[20] = molecular target: Serine/threonine-protein kinase pim-2 (Homo sapiens) (UniProt Q9P1W9); details: at 0.1 µM;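 note: reported value is the mean percent inhibition of PIM2, measured in the GSK PKIS kinase inhibitor set screen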
Chain of Serine/threonine-protein kinase pim-2 (Homo sapiens) (Q9P1W9 whole entry, looked up): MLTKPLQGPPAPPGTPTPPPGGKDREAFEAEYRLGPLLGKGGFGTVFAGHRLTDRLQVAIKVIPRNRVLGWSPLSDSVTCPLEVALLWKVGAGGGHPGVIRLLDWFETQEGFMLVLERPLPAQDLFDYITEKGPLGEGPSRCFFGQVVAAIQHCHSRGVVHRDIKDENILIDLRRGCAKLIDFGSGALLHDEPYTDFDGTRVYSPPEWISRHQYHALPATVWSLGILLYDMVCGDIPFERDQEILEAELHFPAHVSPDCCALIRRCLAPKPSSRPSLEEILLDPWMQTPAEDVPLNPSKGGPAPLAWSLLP

Chain of MAP kinase-interacting serine/threonine-protein kinase 2 (Homo sapiens) (Q9HBH9 whole entry, looked up): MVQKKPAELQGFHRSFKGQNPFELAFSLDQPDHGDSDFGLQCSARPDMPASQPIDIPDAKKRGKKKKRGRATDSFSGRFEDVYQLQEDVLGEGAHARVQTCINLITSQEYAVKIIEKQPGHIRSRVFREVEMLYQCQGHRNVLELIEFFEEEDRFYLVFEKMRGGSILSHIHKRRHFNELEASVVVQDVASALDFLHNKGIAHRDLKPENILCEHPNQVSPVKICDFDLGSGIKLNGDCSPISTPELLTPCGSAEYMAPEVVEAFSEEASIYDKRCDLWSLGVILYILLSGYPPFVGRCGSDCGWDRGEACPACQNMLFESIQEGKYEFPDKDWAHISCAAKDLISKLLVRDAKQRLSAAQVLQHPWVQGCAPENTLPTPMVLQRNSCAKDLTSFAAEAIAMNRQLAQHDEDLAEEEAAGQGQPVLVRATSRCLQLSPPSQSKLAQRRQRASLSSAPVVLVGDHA
Chain of Serine/threonine-protein kinase pim-1 (Homo sapiens) (P11309 whole entry, looked up): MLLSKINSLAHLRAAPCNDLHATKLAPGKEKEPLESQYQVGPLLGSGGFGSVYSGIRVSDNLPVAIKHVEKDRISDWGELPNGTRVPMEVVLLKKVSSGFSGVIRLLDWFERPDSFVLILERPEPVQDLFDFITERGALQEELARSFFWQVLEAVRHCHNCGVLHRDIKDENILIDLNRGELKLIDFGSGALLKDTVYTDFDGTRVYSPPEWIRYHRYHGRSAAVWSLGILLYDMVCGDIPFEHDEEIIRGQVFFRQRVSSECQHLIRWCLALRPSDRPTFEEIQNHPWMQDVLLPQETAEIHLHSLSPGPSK
Chain of MAP/microtubule affinity-regulating kinase 3 (Homo sapiens) (P27448 whole entry, looked up): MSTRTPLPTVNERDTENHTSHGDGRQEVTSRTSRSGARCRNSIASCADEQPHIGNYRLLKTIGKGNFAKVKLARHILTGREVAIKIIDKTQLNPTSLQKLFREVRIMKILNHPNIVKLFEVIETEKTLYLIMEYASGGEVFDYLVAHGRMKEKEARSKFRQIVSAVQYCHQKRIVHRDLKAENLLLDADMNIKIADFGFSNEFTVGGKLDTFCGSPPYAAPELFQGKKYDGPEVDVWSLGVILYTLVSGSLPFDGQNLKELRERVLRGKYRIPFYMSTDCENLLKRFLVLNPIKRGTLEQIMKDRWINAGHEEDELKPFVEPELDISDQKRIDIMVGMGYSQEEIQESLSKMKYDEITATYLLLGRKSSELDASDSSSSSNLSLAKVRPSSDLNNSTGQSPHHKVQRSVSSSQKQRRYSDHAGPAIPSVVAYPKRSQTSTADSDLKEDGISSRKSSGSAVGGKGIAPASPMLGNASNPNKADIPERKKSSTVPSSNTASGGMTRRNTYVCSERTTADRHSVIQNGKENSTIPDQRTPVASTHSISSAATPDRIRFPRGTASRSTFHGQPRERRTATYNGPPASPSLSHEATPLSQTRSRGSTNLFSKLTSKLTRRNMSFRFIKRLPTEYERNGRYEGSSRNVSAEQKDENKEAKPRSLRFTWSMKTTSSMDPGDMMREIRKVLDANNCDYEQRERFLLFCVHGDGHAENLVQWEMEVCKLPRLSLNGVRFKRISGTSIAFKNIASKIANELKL
Chain of PAS domain-containing serine/threonine-protein kinase (Homo sapiens) (Q96RG2 whole entry, the tested form may be a part, canonical isoform): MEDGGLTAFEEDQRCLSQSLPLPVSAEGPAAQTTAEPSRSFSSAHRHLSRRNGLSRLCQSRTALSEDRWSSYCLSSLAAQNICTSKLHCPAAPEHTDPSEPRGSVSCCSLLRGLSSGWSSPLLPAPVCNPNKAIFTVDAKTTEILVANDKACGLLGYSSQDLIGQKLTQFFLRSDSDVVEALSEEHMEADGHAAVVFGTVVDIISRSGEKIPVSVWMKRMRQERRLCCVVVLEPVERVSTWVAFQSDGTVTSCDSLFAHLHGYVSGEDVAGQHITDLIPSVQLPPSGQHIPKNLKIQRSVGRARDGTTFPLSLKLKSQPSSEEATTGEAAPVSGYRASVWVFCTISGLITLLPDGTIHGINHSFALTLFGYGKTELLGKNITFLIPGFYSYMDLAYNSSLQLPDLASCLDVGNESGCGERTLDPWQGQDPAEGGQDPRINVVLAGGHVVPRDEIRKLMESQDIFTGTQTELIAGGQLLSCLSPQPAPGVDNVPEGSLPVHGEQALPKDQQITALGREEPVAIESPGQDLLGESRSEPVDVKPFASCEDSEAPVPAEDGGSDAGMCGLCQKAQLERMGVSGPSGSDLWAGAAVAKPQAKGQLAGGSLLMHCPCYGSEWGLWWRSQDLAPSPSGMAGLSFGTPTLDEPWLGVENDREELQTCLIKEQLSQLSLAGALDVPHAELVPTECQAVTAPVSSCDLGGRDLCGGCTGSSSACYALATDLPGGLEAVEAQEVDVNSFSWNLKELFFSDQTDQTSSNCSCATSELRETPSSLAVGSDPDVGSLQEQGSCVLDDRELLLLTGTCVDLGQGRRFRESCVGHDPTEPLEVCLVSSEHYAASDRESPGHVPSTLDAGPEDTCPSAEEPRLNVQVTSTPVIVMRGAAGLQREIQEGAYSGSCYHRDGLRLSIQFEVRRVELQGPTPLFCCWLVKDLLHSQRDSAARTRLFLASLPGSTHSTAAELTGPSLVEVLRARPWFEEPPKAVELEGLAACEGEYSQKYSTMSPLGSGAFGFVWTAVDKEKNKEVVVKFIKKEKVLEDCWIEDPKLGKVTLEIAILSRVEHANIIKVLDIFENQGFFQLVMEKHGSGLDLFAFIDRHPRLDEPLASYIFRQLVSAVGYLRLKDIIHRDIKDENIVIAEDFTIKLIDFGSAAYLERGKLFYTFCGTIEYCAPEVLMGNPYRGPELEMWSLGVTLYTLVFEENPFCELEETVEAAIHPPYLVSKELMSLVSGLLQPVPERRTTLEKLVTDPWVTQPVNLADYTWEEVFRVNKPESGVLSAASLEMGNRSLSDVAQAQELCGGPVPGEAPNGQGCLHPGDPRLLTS
Chain of Maternal embryonic leucine zipper kinase (Homo sapiens) (Q14680 whole entry, looked up): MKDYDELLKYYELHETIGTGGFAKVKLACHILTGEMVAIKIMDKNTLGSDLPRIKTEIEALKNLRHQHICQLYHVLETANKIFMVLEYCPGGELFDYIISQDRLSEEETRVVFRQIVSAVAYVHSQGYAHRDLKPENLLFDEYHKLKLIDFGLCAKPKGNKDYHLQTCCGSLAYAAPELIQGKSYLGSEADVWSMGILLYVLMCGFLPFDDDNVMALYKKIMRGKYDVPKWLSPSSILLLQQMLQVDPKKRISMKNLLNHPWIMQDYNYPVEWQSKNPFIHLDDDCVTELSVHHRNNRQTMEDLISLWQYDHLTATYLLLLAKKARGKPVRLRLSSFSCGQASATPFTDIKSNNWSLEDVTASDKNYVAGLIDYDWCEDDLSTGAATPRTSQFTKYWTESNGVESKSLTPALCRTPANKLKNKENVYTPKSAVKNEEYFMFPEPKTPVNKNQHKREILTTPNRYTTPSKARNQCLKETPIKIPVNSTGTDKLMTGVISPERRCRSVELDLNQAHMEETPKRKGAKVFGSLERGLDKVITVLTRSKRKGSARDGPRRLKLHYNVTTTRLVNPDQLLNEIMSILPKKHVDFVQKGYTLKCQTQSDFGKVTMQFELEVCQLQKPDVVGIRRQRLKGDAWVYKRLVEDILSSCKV
Chain of MAP kinase-interacting serine/threonine-protein kinase 1 (Homo sapiens) (Q9BUB5 whole entry, looked up): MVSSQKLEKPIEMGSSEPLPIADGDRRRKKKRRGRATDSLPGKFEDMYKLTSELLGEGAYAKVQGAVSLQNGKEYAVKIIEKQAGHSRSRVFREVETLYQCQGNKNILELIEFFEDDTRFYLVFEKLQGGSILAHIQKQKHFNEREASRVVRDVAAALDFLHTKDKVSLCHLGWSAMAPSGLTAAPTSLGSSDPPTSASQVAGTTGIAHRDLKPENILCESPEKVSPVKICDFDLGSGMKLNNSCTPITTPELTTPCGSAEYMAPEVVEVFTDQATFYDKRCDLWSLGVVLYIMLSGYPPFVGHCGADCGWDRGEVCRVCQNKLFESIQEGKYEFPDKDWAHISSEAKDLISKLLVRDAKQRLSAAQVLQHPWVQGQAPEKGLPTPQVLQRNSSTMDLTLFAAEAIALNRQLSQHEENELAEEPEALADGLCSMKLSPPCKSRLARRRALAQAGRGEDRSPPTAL
Chain of Phosphorylase b kinase gamma catalytic chain, skeletal muscle/heart isoform (Homo sapiens) (Q16816 whole entry, looked up, canonical isoform): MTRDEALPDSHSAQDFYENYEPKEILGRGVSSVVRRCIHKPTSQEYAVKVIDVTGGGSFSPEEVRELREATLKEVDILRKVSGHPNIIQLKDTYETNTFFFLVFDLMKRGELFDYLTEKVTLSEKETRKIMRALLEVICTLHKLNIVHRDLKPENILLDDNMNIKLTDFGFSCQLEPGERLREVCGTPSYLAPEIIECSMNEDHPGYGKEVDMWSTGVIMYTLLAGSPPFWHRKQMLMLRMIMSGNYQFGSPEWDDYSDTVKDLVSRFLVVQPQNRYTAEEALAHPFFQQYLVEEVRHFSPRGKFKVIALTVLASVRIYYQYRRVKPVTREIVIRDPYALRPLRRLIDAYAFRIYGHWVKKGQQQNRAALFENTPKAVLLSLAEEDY

| Compound | inhibition [1] | inhibition [2] | inhibition [3] | inhibition [4] | inhibition [5] | inhibition [6] | inhibition [7] | inhibition [8] | inhibition [9] | inhibition [10] | inhibition [11] | inhibition [12] | inhibition [13] | inhibition [14] | inhibition [15] | inhibition [16] | inhibition [17] | inhibition [18] | inhibition [19] | inhibition [20] |
| --- | --- | --- | --- | --- | --- | --- | --- | --- | --- | --- | --- | --- | --- | --- | --- | --- | --- | --- | --- | --- |
| [O-][S+]1CCN(Cc2ccc(-c3ccc4ncnc(Nc5ccc(OCc6cccc(F)c6)c(Cl)c5)c4c3)o2)CC1 | 1.78% | 3.49% | 3.99% | 7.16% | 5.89% | 2.71% | 6.2% | 1.46% | 6.51% | 2.19% | 2.61% | 0.34% | 0.46% | 5.93% | 8.77% | 7.01% | 6.77% | 0.76% | 2.24% | 0.73% |
| COC(=O)Nc1nc2ccc(Oc3ccc(NC(=O)Nc4cccc(Cl)c4)cc3)cc2[nH]1 | -0.32% | -0.16% | 0.01% | 1.24% | -2.93% | 1.78% | 4.14% | -1.23% | 0.19% | -0.4% | 0.42% | 1.55% | 0.95% | 1.88% | 4.58% | 1.21% | 1.57% | -0.68% | -1.08% | -0.32% |
| c1cc(-c2cnn3nc(N4CCOCC4)ccc23)nc(NC2CC2)n1 | 12.9% | 1.01% | 5.05% | 8.27% | 43.9% | 4.33% | 19.8% | 7.65% | 42.5% | 0.85% | 7.93% | 0.49% | -0.94% | 3.94% | 29.5% | 6.12% | 12.2% | 0.22% | 3.37% | -0.29% |
| CS(=O)(=O)CCNCc1ccc(-c2ccc3ncnc(Nc4ccc(OCc5ccccc5)c(C(F)(F)F)c4)c3c2)o1 | 4.16% | 2.86% | 3.74% | 2.98% | 2.19% | 2.1% | 3.92% | -0.02% | 4.64% | 0.21% | 1.46% | 0% | 0.88% | 7.15% | 6.03% | 5.4% | 5.06% | -0.57% | 1.31% | 0.54% |
| COc1ccc(-c2oc3ncnc(N)c3c2-c2ccc(NC(=O)Nc3cc(C(F)(F)F)ccc3F)cc2)cc1 | 5.58% | 1.52% | 5.32% | 4.39% | -9.28% | 9.84% | 46.6% | 9.42% | 56.3% | 0.01% | 0.81% | 1.45% | 4.43% | 4.93% | 16.9% | 6.42% | 9.75% | -0.3% | 0.75% | 0.28% |
| Fc1ccc(-c2nn3ccccc3c2-c2ccncc2)cc1 | -0.24% | 0.11% | -0.34% | 3.07% | 6.94% | 0.31% | 3.36% | -0.39% | 3.58% | -0.63% | 0.53% | -0.17% | -0.32% | 2.42% | 2.09% | 0.28% | -0.7% | -0.39% | 0.04% | -0.3% |
| N#Cc1c(NC(=O)c2ccc(F)cc2)sc2c1CCCC2 | 1.66% | 0.11% | 1.29% | 0.18% | 5.26% | 0.47% | 1.91% | 0.57% | 1.1% | 0.6% | 0% | -0.36% | 0.96% | 1.21% | 2.76% | 1% | 1.36% | -1.04% | -0.95% | -0.39% |
| COc1cc2c(cc1Nc1nc(Nc3ccsc3C(N)=O)c3cc[nH]c3n1)N(C(=O)CN(C)C)CCC2(C)C | 7.59% | 4.25% | 6.44% | 6.08% | 14.8% | 3.09% | 6.26% | 1.36% | 3.03% | 1.24% | 9% | -1.55% | -1.18% | 18.5% | 62% | 5.83% | 6.91% | 68.4% | 93.3% | 2.12% |
| CCn1cc(-c2ccnc3[nH]ccc23)c(-c2cccc(NC(=O)Nc3ccc(OCc4ccccc4)cc3)c2)n1 | 2.97% | 1.33% | 2.66% | -3.14% | -3.15% | 0.36% | 1.39% | -1.1% | -0.1% | -0.11% | 1.54% | 0.94% | 1.65% | 1.58% | 4.8% | 1.37% | 1.3% | -0.93% | -1.25% | 0.19% |
| Cc1cccc2c1NC(=O)/C2=N\Nc1ccc(S(N)(=O)=O)cc1 | 2.38% | 1.25% | 2.15% | 3.77% | 2.1% | 1.62% | 2.53% | 0.84% | 1.26% | 0.47% | 1.34% | 0.5% | -1.79% | -1.4% | 2.98% | 3.6% | 2.88% | 1.4% | -0.19% | 0.28% |
| Cc1ccc(O)cc1Nc1ccnc2cc(-c3ccccn3)ccc12 | 10.8% | 2.1% | 3.98% | 1.72% | 3.79% | 3.8% | 6.21% | 1.72% | 4.94% | 0.54% | 4.34% | 0.71% | -0.05% | 2.23% | 9.36% | 5.58% | 2.55% | 0.67% | 3.79% | 0.49% |
| CNC(=O)c1cc(-c2ccc(F)cc2)cc(-c2ccc(S(=O)(=O)N3CCCC3)cc2)c1N | 2.91% | 0.61% | 1.19% | 4.19% | 3.17% | 0.63% | 0.76% | -0.84% | -0.59% | 2.35% | 1.52% | 0.47% | -0.16% | 2.9% | 4.24% | 3.8% | 3.18% | 0.06% | 0.44% | -0.39% |
| COc1ccc2c(-c3ccnc(Nc4cccc(OC(F)(F)F)c4)n3)cnn2n1 | 6.67% | 1.08% | 3.99% | 1.72% | 11.1% | 3.13% | 9.47% | 2.32% | 8.78% | -0.54% | 2.62% | -0.05% | 0.2% | 2.28% | 8.92% | 6.32% | 8.34% | 1.24% | 0.36% | -0.29% |
